Laboratory results as given in PubChem BioAssay (NCATS).
Results filed as inconclusive are left out. The source made the active and inactive calls. Unless noted, calls follow the shape of the dose curve; as a rule, active = well fitted curve in either direction with a large enough effect (not every such curve was filed as active); inconclusive = small, poorly fitted or top-dose-only effect, or another doubt; inactive = flat fitted curve, though single readings scatter.

Assays:
[1] = target: Lysosomal acid glucosylceramidase (Homo sapiens) (UniProt P04062); experiment: Glucocerebrosidase-p2 (AID 348; in the data active = potency below about 10 µM; also: potency is read from the fitted curve at half-maximal effect); details: purified GBA, blue fluorogenic substrate, 40 min
Chain of Lysosomal acid glucosylceramidase (Homo sapiens) (P04062 whole entry, looked up): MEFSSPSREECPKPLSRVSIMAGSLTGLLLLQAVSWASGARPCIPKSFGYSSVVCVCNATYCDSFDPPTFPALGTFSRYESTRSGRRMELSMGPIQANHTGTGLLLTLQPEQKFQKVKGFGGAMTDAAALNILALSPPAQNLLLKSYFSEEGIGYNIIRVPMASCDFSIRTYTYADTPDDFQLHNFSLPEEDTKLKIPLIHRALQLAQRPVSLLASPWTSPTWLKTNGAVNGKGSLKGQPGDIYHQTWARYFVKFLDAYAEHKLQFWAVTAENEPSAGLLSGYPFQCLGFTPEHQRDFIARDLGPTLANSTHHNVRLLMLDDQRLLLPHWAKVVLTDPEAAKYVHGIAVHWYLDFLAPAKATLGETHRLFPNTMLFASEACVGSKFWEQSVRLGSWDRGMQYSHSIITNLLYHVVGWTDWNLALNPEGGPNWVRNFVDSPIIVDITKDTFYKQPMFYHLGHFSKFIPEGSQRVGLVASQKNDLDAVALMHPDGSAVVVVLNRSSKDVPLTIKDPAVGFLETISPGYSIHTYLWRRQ
Procedure, shortened: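 Normal human glucocerebrosidase (0.2 nM) with blue fluorogenic substrate (80 uM final) in citrate/phosphate pH 5.9 with 10mM sodium taurocholate, 0.01% tween-20; 40 min RT, NaOH/glycine stop; fluorescence Ex 365/Em 440; AC50 from a titration from 0.6 nM upwards.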

[2] = AP1 Signaling Pathway (AID 357); details: ME-180 AP-1-bla reporter, EGF-induced, beta-lactamase ratio, 5 h; at 7.69 µM (top of the series) unless noted; also: % is scaled to controls: 0 for no effect and ±100 for the full control effect
Procedure, shortened: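 ME-180 cells with beta-lactamase reporter under AP-1 response element, stimulated with EC50 EGF; compounds tested in titration series, 5 h at 37 °C. CCF4 substrate added 2.5 h at room temperature; 460/530 nm emission ratio gave %activity and AC50.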

[3] = NFAT Signaling Pathway (AID 444); details: Jurkat NFAT-bla M1, carbachol, beta-lactamase ratio, 5 h; at 7.69 µM (top of the series) unless noted;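 also: carbachol stimulus at about its EC50 of 1 µM final; % is scaled to controls: 0 for no effect and ±100 for the full control effect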
Procedure, shortened: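 Jurkat cells carrying an NFAT-driven β-lactamase reporter and co-transfected muscarinic M1 receptor were treated with compound plus carbachol (1 uM final, an EC50 level) for 5 h at 37 °C. CCF4 loading followed for 1 h at RT; 460/530 nm ratio gave %activity.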

[4] = Stat Signaling Pathway (AID 446); details: ME-180 (cervical carcinoma) SIE beta-lactamase reporter, IL-6 stimulated, 5 h; at 7.69 µM (top of the series) unless noted;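 also: ME-180 cervical cancer cells given 40 pM IL-6 alongside compound; SIE-controlled beta-lactamase reporter measured as 460/530 nm FRET emission ratio; % is scaled to controls: 0 for no effect and ±100 for the full control effect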
Procedure, shortened: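 FRET read-out (405 nm excitation, 460/530 nm emission) of a beta-lactamase reporter under a STAT-inducible element in ME-180 cervical carcinoma cells. Cells with compound receive 40 pM IL-6 for 5 h. Values are normalised to AC90 stimulation and AC90 JAK-inhibitor controls.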

[5] = target: Glucocorticoid receptor (Homo sapiens) (UniProt P04150); experiment: GR-GFP Redistribution (AID 450;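 active = compounds whose dose series gives a full or clear partial fitted curve of increased nuclear translocation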; also: potency is read from the fitted curve at half-maximal effect); details: U2OS GR-GFP nuclear translocation, laser cytometry, 2 h
Chain of Glucocorticoid receptor (Homo sapiens) (P04150 whole entry, looked up, the tested form may be a part): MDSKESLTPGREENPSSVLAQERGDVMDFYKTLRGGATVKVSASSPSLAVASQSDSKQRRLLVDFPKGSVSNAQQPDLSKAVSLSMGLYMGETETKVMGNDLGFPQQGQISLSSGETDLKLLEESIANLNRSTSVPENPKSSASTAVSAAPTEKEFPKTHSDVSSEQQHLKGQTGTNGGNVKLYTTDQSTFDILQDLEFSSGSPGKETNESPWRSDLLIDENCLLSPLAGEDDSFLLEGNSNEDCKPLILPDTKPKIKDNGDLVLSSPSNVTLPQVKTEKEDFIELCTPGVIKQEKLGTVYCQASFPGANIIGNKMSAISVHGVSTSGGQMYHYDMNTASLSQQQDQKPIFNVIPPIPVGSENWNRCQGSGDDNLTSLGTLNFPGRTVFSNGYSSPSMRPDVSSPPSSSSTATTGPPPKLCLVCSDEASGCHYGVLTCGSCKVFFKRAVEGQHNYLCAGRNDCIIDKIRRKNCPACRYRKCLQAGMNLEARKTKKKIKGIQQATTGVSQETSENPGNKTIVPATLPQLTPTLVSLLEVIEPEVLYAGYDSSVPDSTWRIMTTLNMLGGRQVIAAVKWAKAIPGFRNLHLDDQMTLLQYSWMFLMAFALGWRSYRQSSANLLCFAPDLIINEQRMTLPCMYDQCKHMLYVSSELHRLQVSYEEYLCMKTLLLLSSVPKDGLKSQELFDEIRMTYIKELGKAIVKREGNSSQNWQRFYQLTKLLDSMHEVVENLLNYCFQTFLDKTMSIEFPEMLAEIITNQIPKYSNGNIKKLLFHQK

[6] = target: Glucocorticoid receptor (Homo sapiens) (UniProt P04150); experiment: GR-EFC Redistribution (AID 451; calls by dose curve; also: potency is read from the fitted curve at half-maximal effect); details: CHO-K1 GR-EFC translocation, beta-gal luminescence, 2 h
Procedure, shortened: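 CHO-K1 cells stably expressing nuclear-localized β-gal enzyme acceptor and GR fused C-terminally to the enzyme donor fragment; ligand-driven nuclear translocation restores β-gal by complementation. Compounds titrated up to 46 uM final, 2 h at 37 °C; luminescence read.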

[7] = target: Mitogen-activated protein kinase 10 (Mus musculus) (UniProt Q61831); experiment: JNK3 AlphaScreen Assay (AID 530); details: JNK3 lysate, c-Jun phosphorylation; series mostly up to 11.4 µM;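 also: kinase came from lysate of stimulated human HepG2 cells; signal reports phosphorylation of biotinylated GST-cJun 1-79 at Ser73 with 10 µM ATP; % is scaled to controls: 0 for no effect and ±100 for the full control effect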
Procedure, shortened: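 Biotinylated GST-cJun(1-79) served as substrate for JNK3 in HepG2 lysates stimulated with IL-1beta and TNF-alpha. ATP was 10 uM final, pH 7.6. Ser73 phosphorylation was quantified by AlphaScreen (680 nm excitation).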

[8] = target: 3',5'-cyclic-AMP phosphodiesterase 4B (Homo sapiens) (UniProt Q07343); experiment: qHTS Assay for Inhibitors of PDE-IV (AID 607; active = well fitted activation curve with a large enough effect in the main read-out, with a control signal flat, not every such curve was filed as active; also: % of control where 0% means no effect); details: HEK293 ACTOne CNG channel cells, membrane potential fluorescence; series mostly up to 22.9 µM
Chain of 3',5'-cyclic-AMP phosphodiesterase 4B (Homo sapiens) (Q07343 whole entry, looked up): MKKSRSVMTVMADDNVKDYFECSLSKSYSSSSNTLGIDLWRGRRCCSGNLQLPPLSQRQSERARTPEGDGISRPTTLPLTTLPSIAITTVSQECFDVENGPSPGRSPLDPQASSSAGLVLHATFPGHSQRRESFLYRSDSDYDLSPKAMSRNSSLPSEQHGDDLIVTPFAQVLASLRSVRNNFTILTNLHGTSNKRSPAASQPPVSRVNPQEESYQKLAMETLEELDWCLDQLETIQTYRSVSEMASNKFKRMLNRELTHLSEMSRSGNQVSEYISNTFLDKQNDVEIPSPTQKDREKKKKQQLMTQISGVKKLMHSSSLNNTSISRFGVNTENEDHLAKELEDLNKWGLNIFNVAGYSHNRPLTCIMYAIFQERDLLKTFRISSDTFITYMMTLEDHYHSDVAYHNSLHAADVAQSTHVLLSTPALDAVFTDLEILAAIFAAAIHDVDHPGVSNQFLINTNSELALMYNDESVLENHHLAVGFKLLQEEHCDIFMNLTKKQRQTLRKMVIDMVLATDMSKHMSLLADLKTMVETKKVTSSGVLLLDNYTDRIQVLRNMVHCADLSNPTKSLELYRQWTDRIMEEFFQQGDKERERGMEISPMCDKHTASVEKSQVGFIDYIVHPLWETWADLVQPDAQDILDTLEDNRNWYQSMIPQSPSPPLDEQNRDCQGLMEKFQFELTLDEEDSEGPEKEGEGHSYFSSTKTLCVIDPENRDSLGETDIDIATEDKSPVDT
Procedure, shortened: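 Cell-based read-out of cAMP via a modified cyclic nucleotide-gated channel and membrane potential dye (535/590 nm) in HEK293 cells expressing PDE4 endogenously. Compounds tested up to 22.9 uM final; 100 uM RO 20-1724 reference.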

[9] = target: Cytochrome P450 3A4 (Homo sapiens) (UniProt P08684); experiment: qHTS Assay for Inhibitors and Substrates of Cytochrome P450 3A4 (AID 884; active = well fitted curve in the direction sought with a large enough effect; an effect the other way counts as inactive or inconclusive; also: potency is read from the fitted curve at half-maximal effect; nearly all actives have a fitted effect of over 50% in size); details: recombinant CYP3A4, Luciferin-PPXE luminescence; series mostly up to 57.1 µM
Chain of Cytochrome P450 3A4 (Homo sapiens) (P08684 whole entry, looked up): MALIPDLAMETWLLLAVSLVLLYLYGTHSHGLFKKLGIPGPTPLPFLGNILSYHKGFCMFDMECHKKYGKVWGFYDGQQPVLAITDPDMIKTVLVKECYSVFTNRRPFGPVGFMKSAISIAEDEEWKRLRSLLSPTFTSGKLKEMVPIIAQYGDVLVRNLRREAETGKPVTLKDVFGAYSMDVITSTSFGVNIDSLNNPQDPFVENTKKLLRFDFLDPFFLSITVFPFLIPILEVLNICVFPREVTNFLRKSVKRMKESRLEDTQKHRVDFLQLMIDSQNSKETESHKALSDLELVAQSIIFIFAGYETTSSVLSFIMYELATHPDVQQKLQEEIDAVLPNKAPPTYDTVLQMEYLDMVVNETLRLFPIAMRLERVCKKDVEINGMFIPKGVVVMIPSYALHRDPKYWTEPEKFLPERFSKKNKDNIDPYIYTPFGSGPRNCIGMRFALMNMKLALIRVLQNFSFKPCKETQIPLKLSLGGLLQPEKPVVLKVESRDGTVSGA
Procedure, shortened: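 Luminescent readout of luciferin produced by CYP3A4 (20 nM) dealkylation of Luciferin-PPXE, 25 uM (its KM). NADPH-driven reaction ran 60 min at RT after 10 min compound preincubation; data scaled to 57 uM ketoconazole as 100% inhibition.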

[10] = target: Cytochrome P450 3A4 (Homo sapiens) (UniProt P08684); experiment: qHTS Assay for Activators of Cytochrome P450 3A4 (AID 885; active = well fitted curve in the direction sought with a large enough effect; an effect the other way counts as inactive or inconclusive; also: nearly all actives have a fitted effect of over 65% in size); details: recombinant CYP3A4, Luciferin-PPXE luminescence, 60 min; series mostly up to 11.4 µM
Procedure, shortened: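 Luminescent readout of luciferin formed from 25 uM Luciferin-PPXE (KM level) by 20 nM CYP3A4 in 200 mM KPO4, with 60 min NADPH-driven reaction at room temperature after 10 min compound exposure. Ketoconazole (57 uM) defined 100% inhibition.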

[11] = target: Cytochrome P450 2C19 (Homo sapiens) (UniProt P33261); experiment: qHTS Assay for Inhibitors and Substrates of Cytochrome P450 2C19 (AID 899; active = well fitted curve in the direction sought with a large enough effect; an effect the other way counts as inactive or inconclusive; also: nearly all actives have a fitted effect of over 60% in size; also: potency is read from the fitted curve at half-maximal effect); details: recombinant CYP2C19, luciferin-H EGE luminescence; series mostly up to 11.4 µM
Chain of Cytochrome P450 2C19 (Homo sapiens) (P33261 whole entry, looked up): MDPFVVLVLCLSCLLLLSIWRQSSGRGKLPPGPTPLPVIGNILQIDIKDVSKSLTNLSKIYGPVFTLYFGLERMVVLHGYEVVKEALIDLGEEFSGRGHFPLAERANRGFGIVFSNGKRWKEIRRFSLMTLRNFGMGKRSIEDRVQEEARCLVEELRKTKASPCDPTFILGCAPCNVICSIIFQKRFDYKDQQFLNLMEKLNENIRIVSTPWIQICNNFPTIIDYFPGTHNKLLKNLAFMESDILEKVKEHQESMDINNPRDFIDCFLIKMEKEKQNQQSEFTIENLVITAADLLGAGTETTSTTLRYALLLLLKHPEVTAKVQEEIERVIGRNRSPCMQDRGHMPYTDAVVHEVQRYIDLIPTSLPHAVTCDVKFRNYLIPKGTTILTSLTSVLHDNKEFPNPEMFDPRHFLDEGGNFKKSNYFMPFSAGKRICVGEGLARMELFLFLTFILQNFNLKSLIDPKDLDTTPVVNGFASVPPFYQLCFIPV
Procedure, shortened: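 Human CYP2C19 (5nM) with Luciferin-H EGE at 10uM (its KM) in 50mM KPO4 was preincubated with compound for 10 min at 37C. NADPH regeneration started a 60 min 37C reaction. Luciferin was read by luminescence, normalized to 57uM ketoconazole.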

[12] = target: Cytochrome P450 2D6 (Homo sapiens) (UniProt P10635); experiment: qHTS Assay for Inhibitors and Substrates of Cytochrome P450 2D6 (AID 891; active = well fitted curve in the direction sought with a large enough effect; an effect the other way counts as inactive or inconclusive; also: potency is read from the fitted curve at half-maximal effect; nearly all actives have a fitted effect of over 60% in size); details: recombinant CYP2D6, luciferin-ME EGE luminescence; series mostly up to 11.4 µM
Chain of Cytochrome P450 2D6 (Homo sapiens) (P10635 whole entry, looked up): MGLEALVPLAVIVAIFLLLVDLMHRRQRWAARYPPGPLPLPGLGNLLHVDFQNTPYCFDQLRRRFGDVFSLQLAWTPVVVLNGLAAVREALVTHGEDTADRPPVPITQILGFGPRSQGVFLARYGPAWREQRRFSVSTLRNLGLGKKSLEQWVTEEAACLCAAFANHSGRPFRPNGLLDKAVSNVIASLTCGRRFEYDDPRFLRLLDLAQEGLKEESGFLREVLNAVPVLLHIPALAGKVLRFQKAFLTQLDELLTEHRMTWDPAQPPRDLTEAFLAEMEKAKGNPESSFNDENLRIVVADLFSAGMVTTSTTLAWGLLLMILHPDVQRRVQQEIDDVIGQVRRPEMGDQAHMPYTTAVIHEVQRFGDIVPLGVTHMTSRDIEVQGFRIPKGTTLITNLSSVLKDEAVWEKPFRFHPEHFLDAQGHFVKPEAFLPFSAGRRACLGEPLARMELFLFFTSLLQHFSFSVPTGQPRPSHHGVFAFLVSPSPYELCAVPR
Procedure, shortened: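 Luminescent read-out of luciferin formed by 5 nM human CYP2D6 demethylating 30 uM Luciferin-ME EGE (Km level) over 60 min at room temperature after NADPH regeneration addition. Data normalized to full inhibition by 1.43 uM quinidine.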

COCCn1c(=O)c(-c2cc(F)cc(F)c2)nc2cnc(Oc3ccc(OC)cc3)nc21
inactive: Potency [1] > 11.4 µM | activity change, negative = inhibition [2] -11.1% | activity change, negative = inhibition [3] 0.515% | activity, negative = inhibition [4] -2.08% | Potency [5] > 9.22 µM | Potency [6] > 46 µM | Potency [7] | Potency [8] | Potency [10]
active: Potency [9] 3.16 µM

CC(=O)[C@H](C(=N)C#N)C(=O)Nc1ccccc1
inactive: Potency [1] > 11.4 µM | activity change, negative = inhibition [2] -0.768% | activity change, negative = inhibition [3] -3.12% | activity, negative = inhibition [4] 13.1% | Potency [5] > 46 µM | Potency [6] > 9.22 µM | Potency [7] | Potency [8] | Potency [11]

CN1CCC(n2[nH]c(-c3ccccc3)c(Cc3ccccc3)c2=O)CC1
active: activity change, negative = inhibition [3] -82.4% | Potency [9] 3.98 µM
inactive: Potency [1] > 11.4 µM | activity change, negative = inhibition [2] -1.32% | activity, negative = inhibition [4] 11.1% | Potency [5] > 46 µM | Potency [6] > 9.22 µM | Potency [7] | Potency [8] | Potency [10]

COc1ccc(-c2nc3cnc(Oc4ccccc4)nc3n(C3CC3)c2=O)cc1
inactive: Potency [1] > 11.4 µM | activity change, negative = inhibition [2] -23.1% | activity change, negative = inhibition [3] 15.1% | activity, negative = inhibition [4] 4.9% | Potency [5] > 9.22 µM | Potency [6] > 46 µM | Potency [7] | Potency [8] | Potency [10]

Cc1ccc(CSC(N)=Nc2ccccc2)cc1C
active: Potency [12] 794 nM | Potency [11] 2 µM
inactive: Potency [1] > 11.4 µM | activity change, negative = inhibition [2] 6.56% | activity change, negative = inhibition [3] -3.46% | activity, negative = inhibition [4] -10.5% | Potency [5] > 46 µM | Potency [6] > 9.22 µM | Potency [7] | Potency [8] | Potency [10]

O=c1[nH]c(SCc2cccc([N+](=O)[O-])c2)nc2nc[nH]c12
inactive: Potency [1] > 11.4 µM | activity change, negative = inhibition [2] -0.65% | activity change, negative = inhibition [3] -8.58% | activity, negative = inhibition [4] 8.09% | Potency [5] > 46 µM | Potency [6] > 9.22 µM | Potency [7] | Potency [8] | Potency [10] | Potency [11]

CC(C)(C)c1ccc(O)c(CN(Cc2cc(C(C)(C)C)ccc2O)C2CCCCC2)c1
inactive: Potency [1] > 11.4 µM | activity change, negative = inhibition [2] 5.42% | activity change, negative = inhibition [3] -3.2% | activity, negative = inhibition [4] 6.32% | Potency [5] > 46 µM | Potency [6] > 9.22 µM | Potency [7] | Potency [8]
active: Potency [12] 501 nM | Potency [11] 1.58 µM
